Laboratory results: PubChem BioAssay
Active and inactive are the calls of the source. Unless noted, no rule for the calls is given here.

Assays:
[1] = compound effects on lung adenocarcinoma cell viability – A549, calcein-AM fluorescence, 48 h, basal, profiling panel (AID 1162); conditions: higher = more signal; also: test concentration not given here
[2] = compound effects on differentiated 3T3-L1 adipocyte viability – cell-based, 3T3-L1 adipocytes, calcein-AM fluorescence, 48 h, basal, profiling panel (AID 1163); conditions: 3T3-L1 adipocytes viability, higher = more signal; also: test concentration not given here
[3] = compound effects on hepatocellular carcinoma cell viability – HepG2, calcein-AM fluorescence, 48 h, basal, profiling panel (AID 1164); conditions: higher = more signal; also: test concentration not given here
[4] = compound effects on multiple myeloma cell viability – MM1S, calcein-AM fluorescence, 48 h, basal, profiling panel (AID 1165); conditions: higher = more signal; also: test concentration not given here
[5] = calcein-AM signal in unstimulated myeloma cells – cell-based, calcein-AM fluorescence, 48 h, PK04 Diversity Set, profiling panel (AID 1166); conditions: RPMI8226 myeloma viability, higher = more signal;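 also: cells grown under basal conditions without added stimulus; test concentration not given here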
[6] = JC-1 mitochondrial signal, unstimulated HepG2 cells – cell-based, JC-1 fluorescence, 24 h, 100 nL compound, profiling panel (AID 1167); conditions: HepG2 mitochondrial potential, higher = more signal; also: test concentration not given here
[7] = JC-1 mitochondrial signal, unstimulated adipocytes – cell-based, JC-1 fluorescence, 3T3-L1 adipocytes, 24 h, 100 nL compound, profiling panel (AID 1168); conditions: JC-1 mitochondrial fluorescence, higher = more signal, called active from +8 up or from −8 down; also: test concentration not given here
[8] = JC-1 mitochondrial signal, unstimulated myeloma cells – cell-based, JC-1 fluorescence, RPMI8226, 24 h, 100 nL compound, profiling panel (AID 1169); conditions: JC-1 mitochondrial potential fluorescence, higher = more signal; also: test concentration not given here
[9] = JC-1 mitochondrial signal, unstimulated MM1S myeloma – cell-based, JC-1 fluorescence, 24 h, 100 nL compound, profiling panel (AID 1170); conditions: MM1S mitochondrial potential, higher = more signal; also: test concentration not given here
[10] = resazurin metabolic signal in A549 cells – cell-based, resazurin fluorescence, 24 h, PK04 Diversity Set, profiling panel (AID 1171); conditions: A549 viability, higher = more signal, called active from +8 up or from −8 down; also: test concentration not given here
[11] = resazurin metabolic signal in HepG2 cells – cell-based, resazurin fluorescence, 24 h, PK04 Diversity Set, profiling panel (AID 1172); conditions: HepG2 viability, higher = more signal; also: test concentration not given here
[12] = budding yeast growth changes without added modifier – OD600, strain BY4716, 24 h, basal condition, primary screen (AID 1173); conditions: S. cerevisiae BY4716 growth, OD600, 24 h; higher = more signal, called active from +8 up or from −8 down
[13] = viability profiling in MM1S myeloma cells – cell-based, resazurin fluorescence, basal, 24 h, PK04 Diversity Set, profiling panel (AID 1174); conditions: higher = more signal, called active from +8 up or from −8 down; also: test concentration not given here
[14] = target: Dihydroorotate dehydrogenase (quinone), mitochondrial (Plasmodium falciparum (isolate 3D7)) (UniProt Q08210); assay: inhibition of P. falciparum DHODH – biochemical, C-terminal His tag, absorbance 600 nm, primary screen (AID 1175); conditions: PfDHODH enzyme, DCIP absorbance 600 nm; higher = more signal, called active from +8 up or from −8 down;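 also: recombinant parasite enzyme with a five histidine tag at its C terminus; test concentration not given here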
Chain of Dihydroorotate dehydrogenase (quinone), mitochondrial (Plasmodium falciparum (isolate 3D7)) (Q08210 whole entry, looked up): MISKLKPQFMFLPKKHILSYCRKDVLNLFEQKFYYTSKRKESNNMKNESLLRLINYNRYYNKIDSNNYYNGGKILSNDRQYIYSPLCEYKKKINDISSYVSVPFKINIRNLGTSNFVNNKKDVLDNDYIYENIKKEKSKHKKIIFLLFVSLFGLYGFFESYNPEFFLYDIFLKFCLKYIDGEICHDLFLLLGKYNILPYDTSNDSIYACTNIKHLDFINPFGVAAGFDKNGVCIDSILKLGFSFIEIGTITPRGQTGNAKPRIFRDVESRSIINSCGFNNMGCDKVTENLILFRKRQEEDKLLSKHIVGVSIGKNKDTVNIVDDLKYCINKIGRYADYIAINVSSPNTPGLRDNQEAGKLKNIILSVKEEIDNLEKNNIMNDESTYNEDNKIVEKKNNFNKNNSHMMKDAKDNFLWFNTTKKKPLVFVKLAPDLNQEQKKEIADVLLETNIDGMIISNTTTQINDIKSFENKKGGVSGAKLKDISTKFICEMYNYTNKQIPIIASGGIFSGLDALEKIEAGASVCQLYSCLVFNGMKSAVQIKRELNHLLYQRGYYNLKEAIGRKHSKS

[15] = inhibition of PAO1 biofilm formation – strain PAO1, LB-PBS medium, absorbance 600 nm, primary screen (AID 1176); also: test concentration not given here; conditions: P. aeruginosa PAO1 growth/biofilm, A600, 12 h; higher = more signal
[16] = growth modulation of vineyard yeast isolate – strain RM11-1a, OD600, basal, 24 h, primary screen (AID 1177);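 also: cultures grown under basal conditions with no added stressor; test concentration not given here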; conditions: S. cerevisiae RM11-1a growth, OD600, 24 h; higher = more signal, called active from +8 up or from −8 down
[17] = growth of efflux-deficient E. coli DRC39 – strain DRC39, OD650, 24 h, E. coli filamentation inducers, primary screen (AID 1178);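 also: growth measured as culture turbidity by optical density at 650 nm; test concentration not given here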; conditions: E. coli DRC39 acrAB, higher = more signal, called active from +8 up or from −8 down
[18] = growth of efflux-deficient E. coli DRC39 – strain DRC39, OD650, 48 h, E. coli filamentation inducers, primary screen (AID 1179);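 also: screen aims at cell division blockers that make cells filament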; conditions: E. coli DRC39 delta-acrAB growth, higher = more signal, called active from +8 up or from −8 down
[19] = viability profiling in RPMI8226 myeloma cells – cell-based, resazurin fluorescence, basal, 24 h, PK04 Diversity Set, profiling panel (AID 1180); conditions: higher = more signal;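 also: RPMI8826 multiple myeloma cell line at 5000 cells per well; test concentration not given here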
[20] = target: E3 ubiquitin-protein ligase XIAP (Homo sapiens) (UniProt P98170); assay: small molecules binding XIAP protein – biophysical, small-molecule microarray, fluorescence 635 nm, primary screen (AID 1181); conditions: higher = more signal;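 also: score merges 667 nm emission and signal to noise over triplicate slides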
Chain of E3 ubiquitin-protein ligase XIAP (Homo sapiens) (P98170 whole entry, looked up): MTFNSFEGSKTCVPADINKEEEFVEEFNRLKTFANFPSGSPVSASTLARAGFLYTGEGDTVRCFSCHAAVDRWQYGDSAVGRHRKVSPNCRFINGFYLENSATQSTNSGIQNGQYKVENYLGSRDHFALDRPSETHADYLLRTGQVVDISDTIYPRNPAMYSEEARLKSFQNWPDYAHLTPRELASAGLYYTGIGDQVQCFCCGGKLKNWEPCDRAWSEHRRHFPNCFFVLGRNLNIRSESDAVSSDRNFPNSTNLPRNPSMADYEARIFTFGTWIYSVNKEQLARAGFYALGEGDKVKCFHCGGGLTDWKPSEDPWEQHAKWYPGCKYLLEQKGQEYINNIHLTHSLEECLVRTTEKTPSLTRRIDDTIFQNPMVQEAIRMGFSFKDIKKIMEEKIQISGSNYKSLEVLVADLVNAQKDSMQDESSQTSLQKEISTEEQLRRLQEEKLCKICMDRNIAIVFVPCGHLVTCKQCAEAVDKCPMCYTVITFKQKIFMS

SMILES: C=Cc1ccc([C@H]2N[C@H](C(=O)O)CC[C@@H]2C)cc1
- z-score [1]: -0.241
- z-score [2]: -0.173
- z-score [3]: 0.453
- z-score [4]: -0.568
- z-score [5]: -1.15
- z-score [6]: 0.547
- z-score [7]: 0.0233 (inactive)
- z-score [8]: 0.239
- z-score [9]: 0.43
- z-score [10]: -0.439 (inactive)
- z-score [11]: -0.869
- z-score [12]: -0.366 (inactive)
- z-score [13]: -0.601 (inactive)
- composite z-score [14]: -0.13 (inactive)
- z-score [15]: -0.54 (inactive)
- z-score [16]: -0.649 (inactive)
- z-score [17]: 0.505 (inactive)
- z-score [18]: 0.296 (inactive)
- z-score [19]: -0.845
- composite z-score [20]: -0.168

SMILES: CO[C@H]1COC(=O)CCC[C@@H](C)[C@H](OC)COC(=O)[C@@H](C)NC(=O)CC=C[C@@H]1C
- z-score [1]: -0.682
- z-score [2]: 1.07
- z-score [3]: -0.796
- z-score [4]: 0.0819
- z-score [5]: -1.04
- z-score [6]: 1.95
- z-score [7]: 1.34 (inactive)
- z-score [8]: 0.246
- z-score [9]: -0.754
- z-score [10]: 1.02 (inactive)
- z-score [11]: 0.0039
- z-score [12]: 0.315 (inactive)
- z-score [13]: 0.77 (inactive)
- composite z-score [14]: -2.33 (inactive)
- z-score [15]: -1.46 (inactive)
- z-score [16]: -1.07 (inactive)
- z-score [17]: -1 (inactive)
- z-score [18]: -0.345 (inactive)
- z-score [19]: 0.0228
- composite z-score [20]: -0.138

SMILES: O=C1C=C[C@@H](O)[C@@H]2[C@@H]3C(=O)N(C[C@@H]4CCCO4)C(=O)[C@@H]3CC[C@@H]12
- z-score [1]: -0.663
- z-score [2]: 0.316
- z-score [3]: 0.324
- z-score [4]: -0.121
- z-score [5]: 0.757
- z-score [6]: 1.09
- z-score [7]: 0.0236 (inactive)
- z-score [8]: -0.643
- z-score [9]: 0.744
- z-score [10]: -0.379 (inactive)
- z-score [11]: 0.111
- z-score [12]: 0.499 (inactive)
- z-score [13]: 0.561 (inactive)
- composite z-score [14]: -0.0546 (inactive)
- z-score [15]: -0.425 (inactive)
- z-score [16]: 0.0539 (inactive)
- z-score [17]: 0.117 (inactive)
- z-score [18]: -0.282 (inactive)
- z-score [19]: 0.91
- composite z-score [20]: 0.0032

SMILES: Cc1cc2c(nc1C)CCCCN2CC(C)ON=C[C@@H](C)[C@H](OCc1ccccc1)C(C)C (stereo not given in full)
- z-score [1]: -0.672
- z-score [2]: -0.44
- z-score [3]: -1.27
- z-score [4]: -2.94
- z-score [5]: -3.77
- z-score [6]: -1.91
- z-score [7]: -1.4 (inactive)
- z-score [8]: -0.262
- z-score [9]: 0.034
- z-score [10]: 4.05 (inactive)
- z-score [11]: 1.48
- z-score [12]: -5.49 (inactive)
- z-score [13]: 0.674 (inactive)
- composite z-score [14]: -0.983 (inactive)
- z-score [15]: 0.675 (inactive)
- z-score [16]: -1.02 (inactive)
- z-score [17]: -0.152 (inactive)
- z-score [18]: -0.4 (inactive)
- z-score [19]: 1.4
- composite z-score [20]: 0.0856

SMILES: COc1ccc(COC(=O)NN=C2C[C@@H](O)[C@@H](O)[C@@H]3[C@@H]4C(=O)N(c5cccc(Oc6ccccc6)c5)C(=O)[C@@H]4CC[C@@H]23)cc1
- z-score [1]: 0.226
- z-score [2]: -0.518
- z-score [3]: -0.826
- z-score [4]: 0.754
- z-score [5]: 0.196
- z-score [6]: -0.767
- z-score [7]: -0.0215 (inactive)
- z-score [8]: 0.587
- z-score [9]: -0.442
- z-score [10]: 0.166 (inactive)
- z-score [11]: 0.702
- z-score [12]: 0.968 (inactive)
- z-score [13]: 0.106 (inactive)
- composite z-score [14]: 0.861 (inactive)
- z-score [15]: -0.282 (inactive)
- z-score [16]: 1.65 (inactive)
- z-score [17]: -0.401 (inactive)
- z-score [18]: -0.587 (inactive)
- z-score [19]: 0.45
- composite z-score [20]: -0.22

SMILES: O=c1n(-c2ccccc2)c(=O)n2n1CC[C@@H]1C(=NOCc3ccccc3)[C@H]3O[C@H]3[C@@H](O)[C@@H]12
- z-score [1]: 0.172
- z-score [2]: -0.915
- z-score [3]: 0.251
- z-score [4]: -0.232
- z-score [5]: 0.169
- z-score [6]: -0.406
- z-score [7]: -0.78 (inactive)
- z-score [8]: -0.0915
- z-score [9]: -0.531
- z-score [10]: -1.08 (inactive)
- z-score [11]: -1.28
- z-score [12]: -0.274 (inactive)
- z-score [13]: -0.503 (inactive)
- composite z-score [14]: -3.02 (inactive)
- z-score [15]: -0.0485 (inactive)
- z-score [16]: -0.249 (inactive)
- z-score [17]: -0.792 (inactive)
- z-score [18]: -0.604 (inactive)
- z-score [19]: -1.12
- composite z-score [20]: -0.0026

SMILES: COC(=O)CC=C[C@@H](C)[C@@H](C=NO[C@@H](C)c1cn([C@H](CO)Cc2ccccc2)nn1)OC
- z-score [1]: 0.52
- z-score [2]: 1.03
- z-score [3]: 0.656
- z-score [4]: 0.354
- z-score [5]: -0.609
- z-score [6]: 0.341
- z-score [7]: 1.08 (inactive)
- z-score [8]: 0.0532
- z-score [9]: 0.723
- z-score [10]: -0.493 (inactive)
- z-score [11]: -0.849
- z-score [12]: -0.966 (inactive)
- z-score [13]: 0.104 (inactive)
- composite z-score [14]: -0.842 (inactive)
- z-score [15]: -0.418 (inactive)
- z-score [16]: -2.71 (inactive)
- z-score [17]: 0.24 (inactive)
- z-score [18]: -0.913 (inactive)
- z-score [19]: -0.514
- composite z-score [20]: -0.139

SMILES: COC(=O)[C@H](C)NC(=O)CCC1CC(OC(=O)NCc2cccc3ccccc23)CC2(CCCC(COC(=O)NCC(c3ccccc3)c3ccccc3)O2)O1 (stereo not given in full)
- z-score [1]: -0.101
- z-score [2]: -0.294
- z-score [3]: -0.618
- z-score [4]: -3.41
- z-score [5]: -1.22
- z-score [6]: 1.21
- z-score [7]: -0.0303 (inactive)
- z-score [8]: -0.125
- z-score [9]: -0.493
- z-score [10]: 2.23 (inactive)
- z-score [11]: 1.64
- z-score [12]: -0.425 (inactive)
- z-score [13]: 0.945 (inactive)
- composite z-score [14]: 0.0975 (inactive)
- z-score [15]: -1.24 (inactive)
- z-score [16]: 0.15 (inactive)
- z-score [17]: 0.0127 (inactive)
- z-score [18]: 0.393 (inactive)
- z-score [19]: 1.04
- composite z-score [20]: -0.108

SMILES: O=C1C[C@@H](O)[C@@H](O)[C@@H]2[C@@H]3C(=O)N(Cc4ccc5c(c4)OCO5)C(=O)[C@@H]3CC[C@H]12
- z-score [1]: 0.474
- z-score [2]: 1.46
- z-score [3]: 0.517
- z-score [4]: 0.0737
- z-score [5]: -0.0121
- z-score [6]: -0.0331
- z-score [7]: -0.221 (inactive)
- z-score [8]: 0.522
- z-score [9]: 1.37
- z-score [10]: -0.0495 (inactive)
- z-score [11]: 0.201
- z-score [12]: 0.0442 (inactive)
- z-score [13]: -0.0254 (inactive)
- composite z-score [14]: -0.564 (inactive)
- z-score [15]: -0.0121 (inactive)
- z-score [16]: -0.545 (inactive)
- z-score [17]: -0.494 (inactive)
- z-score [18]: -0.389 (inactive)
- z-score [19]: -0.0372
- composite z-score [20]: -0.152
